This passage reports Potency results from PubChem BioAssay (Tox21).

Each structure is given as a SMILES string. The source made the active and inactive calls. A call without a number means that no potency is given here. Unless noted, the call rests on the fitted dose curve; in most records, active means well fitted activation curve with a large enough effect in the repeat runs; inconclusive means weak or mixed curves; inactive means flat fitted curve, though single readings scatter.

Chain of KiSS-1 receptor (Homo sapiens) (Q969F8 whole entry, looked up): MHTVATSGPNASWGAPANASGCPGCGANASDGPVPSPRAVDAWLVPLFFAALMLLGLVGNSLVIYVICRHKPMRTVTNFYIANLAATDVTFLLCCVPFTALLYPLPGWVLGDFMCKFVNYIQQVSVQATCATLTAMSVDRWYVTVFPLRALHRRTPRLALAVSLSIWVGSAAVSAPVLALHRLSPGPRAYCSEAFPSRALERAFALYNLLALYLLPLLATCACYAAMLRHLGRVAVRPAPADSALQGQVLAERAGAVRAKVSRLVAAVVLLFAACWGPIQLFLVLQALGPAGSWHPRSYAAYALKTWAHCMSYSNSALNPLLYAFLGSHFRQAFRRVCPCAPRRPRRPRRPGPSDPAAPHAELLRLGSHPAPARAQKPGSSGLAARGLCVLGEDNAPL

For one experiment, the target named is Gonadotropin-releasing hormone receptor (Homo sapiens) (UniProt P30968). Kind of experiment: Human gonadotropin-releasing hormone receptor (GnRHR) small molecule agonists, calcium flux assay in GnRHR-HEK293 cells (AID 1920063; calls by dose curve; further: nearly all actives have a fitted effect of over 35% in size; further: potency means the concentration at half of the fitted maximal effect). The conditions noted are these: calcium flux fluorescence, agonist mode; series mostly up to 57.6 µM. The method, boiled down: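 Calcium flux, agonist mode, human GnRHR stably integrated in HEK293; dye 1 h at 37 C before compound; Ex/Em=480/540 kinetic read, 3 min; 15 concentrations, triplicate.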
Chain of Gonadotropin-releasing hormone receptor (Homo sapiens) (P30968 whole entry, looked up): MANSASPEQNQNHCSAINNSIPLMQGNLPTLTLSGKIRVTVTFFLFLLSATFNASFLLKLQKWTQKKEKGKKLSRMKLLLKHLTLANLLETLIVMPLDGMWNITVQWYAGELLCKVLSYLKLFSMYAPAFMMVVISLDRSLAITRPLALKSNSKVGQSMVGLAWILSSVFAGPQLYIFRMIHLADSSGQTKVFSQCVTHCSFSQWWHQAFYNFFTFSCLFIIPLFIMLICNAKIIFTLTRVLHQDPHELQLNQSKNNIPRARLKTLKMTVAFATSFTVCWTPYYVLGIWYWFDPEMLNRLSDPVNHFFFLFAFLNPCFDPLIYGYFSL
As to `OCCOc1ccc(OCCO)cc1`, the Potency entry is “inactive”.
Take `CC1=C(CC(=O)O)c2cc(F)ccc2/C1=C\c1ccc(S(C)=O)cc1` (stereo unspecified): the Potency entry was “inactive”.
On the same count and under the same terms, the same measure for `CC(C)CCCCCCc1ccc(O)cc1`: “inactive”; for `C=CCS(=O)(=O)O`: “inactive”.
Still for that read-out and setting: the same measure for `CCCCSCCCC`: “inactive”; for `CCNc1nc(N)nc(Cl)n1`: “inactive”; for `Cc1ccc(N)cc1[N+](=O)[O-]`: “inactive”.
Still for that read-out and setting: the same measure for `Cc1c(C)c2c(c(C)c1O)CCC(C)(COc1ccc(CC3SC(=O)NC3=O)cc1)O2` (stereo unspecified): “inactive”; for `CCCC1O[C@@H]2C[C@H]3[C@@H]4CCC5=CC(=O)C=C[C@]5(C)[C@H]4[C@@H](O)C[C@]3(C)[C@]2(C(=O)CO)O1` (stereo partly specified): “inactive”; for `CC(C[N+](C)(C)C)OC(N)=O` (stereo unspecified): 13.5 µM (active).
Turning to `O=C(O)CCCCCCCCCCCC(=O)O`, the Potency result is “inactive”.
Same read-out and setting: the same measure for `COc1cc(C(=O)N2CCOCC2)cc(OC)c1OC`: “inactive”.

The next experiment addresses KiSS-1 receptor (Homo sapiens) (UniProt Q969F8). The experiment can be described thus: Human kisspeptin (KISS1R) small molecule agonists, calcium flux assay in KISS1R-HEK293 cells (AID 1920064). The conditions noted are these: KISS1R-HEK293, calcium flux fluorescence, agonist; series mostly up to 76.8 µM. In outline:
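Triplicate 15-concentration series were applied to dye-loaded human KISS1R HEK293 cells, and agonist-evoked calcium fluorescence was captured for 3 min.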
Take `COc1ccc(NC(C)=O)cc1`: the Potency result is “inactive”.
In the case of `c1cnc2cc3c(cc2n1)C1CNCC3C1`, the Potency entry was “inactive”.
The same measure, in the same setting: the same measure for `OCc1c2ccccc2cc2ccccc12`: “inactive”; for `Oc1ccc(Cl)cc1Sc1cc(Cl)ccc1O`: “inactive”.
For the molecule `CCCc1ccccc1`, the Potency result was “inactive”.
On the same count and under the same terms, the same measure for `CC(=O)CC(C)=O`: “inactive”; for `C=CC(=O)OCCCCCC`: “inactive”; for `CC(C)(C)C(=O)OCOP(=O)(COCCn1cnc2c(N)ncnc21)OCOC(=O)C(C)(C)C`: “inactive”.
Still for that read-out and setting: the result for `Oc1ccc(C(c2ccc(O)cc2)C(Cl)(Cl)Cl)cc1` reads “inactive”; that for `Nc1cc(S(=O)(=O)O)cc2cc(S(=O)(=O)O)cc(O)c12`, “inactive”.
Still for that read-out and setting: the result for `N=C(N=C(N)N)N1CCOCC1` reads “inactive”; that for `Oc1c(Cl)ccc(Cl)c1Cl`, “inactive”; that for `CC1=CC[C@@]23C[C@@H]1C(C)(C)[C@@H]2CC[C@H]3C`, “inactive”.
On to `O=C(O)c1cccc(C(F)(F)F)c1`, for which the Potency entry is “inactive”.
On to `CC(O)Cn1cnc2c1c(=O)n(C)c(=O)n2C` (stereo unspecified), for which the Potency entry was “inactive”.
Still for that read-out and setting: the same measure for `CN(C)CCOC(c1ccc(Cl)cc1)c1ccccn1` (stereo unspecified): “inactive”.
Turning to `O=C(O)c1cc(-c2ccccc2)nc2ccccc12`, the Potency entry was “inactive”.
On the same count and under the same terms, the result for `CC1(C)C(O)C(C)(C)C1O` (stereo unspecified) reads “inactive”; that for `Cc1ccc(N(C)C)cc1`, “inactive”.
Still for that read-out and setting: the same measure for `C/C=C/C(=O)CCCC`: “inactive”.
Same read-out and setting: the same measure for `CC(C)(c1ccc(O)cc1)c1ccc(O)cc1`: “inactive”; for `C=CCCCCCCCC`: “inactive”; for `CC(C)=O`: “inactive”.
With `O=C(O)[C@@H]1[C@H]2C[C@H]3c4[nH]c5ccccc5c4CCN3C[C@@H]2CC[C@@H]1O`, the Potency result is “inactive”.
The same measure, in the same setting: the result for `C=CC(C)CCC=C(C)C` (stereo unspecified) reads “inactive”.
Turning to `O=C(O)C(=O)Nc1cccc(-c2nn[nH]n2)c1`, the Potency result is “inactive”.
The same measure, in the same setting: the result for `CN(C)N=Nc1ccccc1` reads “inactive”.
Still for that read-out and setting: the same measure for `OCCOc1ccc(OCCO)cc1`: “inactive”; for `CC1=C(CC(=O)O)c2cc(F)ccc2/C1=C\c1ccc(S(C)=O)cc1` (stereo unspecified): “inactive”.
Same read-out and setting: the result for `CC(C)CCCCCCc1ccc(O)cc1` reads “inactive”; that for `C=CCS(=O)(=O)O`, “inactive”; that for `CCCCSCCCC`, “inactive”.
As for `CCNc1nc(N)nc(Cl)n1`, the Potency result is “inactive”.
The same measure, in the same setting: the result for `Cc1ccc(N)cc1[N+](=O)[O-]` reads “inactive”; that for `Cc1c(C)c2c(c(C)c1O)CCC(C)(COc1ccc(CC3SC(=O)NC3=O)cc1)O2` (stereo unspecified), “inactive”; that for `CCCC1O[C@@H]2C[C@H]3[C@@H]4CCC5=CC(=O)C=C[C@]5(C)[C@H]4[C@@H](O)C[C@]3(C)[C@]2(C(=O)CO)O1` (stereo partly specified), “inactive”.
The same measure, in the same setting: the result for `CC(C[N+](C)(C)C)OC(N)=O` (stereo unspecified) reads “inactive”; that for `O=C(O)CCCCCCCCCCCC(=O)O`, “inactive”.
Turning to `COc1cc(C(=O)N2CCOCC2)cc(OC)c1OC`, the Potency result is “inactive”.
